Values joined by “and” are separate entries in the source; they are usually repeats but may differ in a detail not shown here. Identical values can stand only once. Inconclusive results are not listed. Some compounds were tested as several samples or in several runs, with calls that do not always agree. Active and inactive are the calls of the source. Calls come from the whole dose curve; as a rule, active = well fitted curve in the direction sought with a large enough effect; inconclusive = small, poorly fitted or top-dose-only effect, or another doubt; inactive = no such curve, though single readings can be large; an effect the other way counts as inactive or inconclusive.
Key:
MKL-1 = test: qHTS assay to identify novel small-molecules to repurpose for Merkel cell carcinoma treatment (AID 1296009); settings: MCC and control cell lines, CellTiter-Glo viability, 72 h; series mostly up to 46 µM; note: nearly all actives have a fitted effect of over 60% in size; note: potency is the fitted concentration of half-maximal effect
Procedure, shortened: (§1)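 Viability readout: ATP luminescence (CellTiter-Glo) after 72 hr drug exposure at 37 degree celsius. Dose-response format was 8 points for NPC and 11 points for MIPE; data normalized to in-plate controls.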

MKL-2 = test: as above; settings: MCC and control cell lines, CellTiter-Glo viability, 72 h; series mostly up to 46 µM
Procedure, shortened: as §1

UISO = test: as above; settings: MCC and control cell lines, CellTiter-Glo viability, 72 h; series mostly up to 46 µM
Procedure, shortened: as §1

WaGa = test: as above; settings: MCC and control cell lines, CellTiter-Glo viability, 72 h; series mostly up to 46 µM
Procedure, shortened: as §1

C33A = test: Primary qHTS to identify gynecologic anti-cancer compounds using libraries of approved drugs and bioactive compounds (AID 1345084); settings: Gynecologic cancer cell panel viability, ATPlite luminescence, 48 h; series mostly up to 57.5 µM; note: nearly all actives have a fitted effect of over 55% in size; note: potency is the fitted concentration of half-maximal effect
Procedure, shortened: (§2)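 48 h compound exposure at 37 C, 5% CO2; five-point qHTS. ATPlite luminescence readout of cell ATP.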

CAOV3 = test: as above; settings: Gynecologic cancer cell panel viability, ATPlite luminescence, 48 h; series mostly up to 57.5 µM
Procedure, shortened: as §2

CASKI = test: as above; settings: Gynecologic cancer cell panel viability, ATPlite luminescence, 48 h; series mostly up to 57.5 µM
Procedure, shortened: as §2

Es-2 = test: as above; settings: Gynecologic cancer cell panel viability, ATPlite luminescence, 48 h; series mostly up to 57.5 µM
Procedure, shortened: as §2

Hek293T = test: as above; settings: Gynecologic cancer cell panel viability, ATPlite luminescence, 48 h, control line for the selectivity index; series mostly up to 57.5 µM
Procedure, shortened: as §2

JEG-3 = test: as above; settings: Gynecologic cancer cell panel viability, ATPlite luminescence, 48 h; series mostly up to 57.5 µM
Procedure, shortened: as §2

OV90 = test: as above; settings: Gynecologic cancer cell panel viability, ATPlite luminescence, 48 h; series mostly up to 57.5 µM
Procedure, shortened: as §2

PA-1 = test: as above; settings: Gynecologic cancer cell panel viability, ATPlite luminescence, 48 h; series mostly up to 57.5 µM
Procedure, shortened: as §2

SKOV3 = test: as above; settings: Gynecologic cancer cell panel viability, ATPlite luminescence, 48 h; series mostly up to 57.5 µM
Procedure, shortened: as §2

Tov-21-G = test: as above; settings: Gynecologic cancer cell panel viability, ATPlite luminescence, 48 h; series mostly up to 57.5 µM
Procedure, shortened: as §2

[1] = Drug repurposing screens with cells derived from glioblastoma tumor samples (AID 1345199); settings: GBM patient neurospheres viability, ATP luminescence, 48 h; note: nearly all actives have a fitted effect of over 40% in size
Procedure, shortened: (§3)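 Primary testing used CD133+ neurospheres from four GBM patients, seven concentrations, 48 h exposure and ATP-based viability; confirmation added three slower-growing patient lines.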

HeLa = test: Primary qHTS to identify gynecologic anti-cancer compounds using libraries of approved drugs and bioactive compounds (AID 1345084); settings: Gynecologic cancer cell panel viability, ATPlite luminescence, 48 h; series mostly up to 57.5 µM; note: nearly all actives have a fitted effect of over 55% in size; note: potency is the fitted concentration of half-maximal effect
Procedure, shortened: as §2

Tov112D = test: as above; settings: Gynecologic cancer cell panel viability, ATPlite luminescence, 48 h; series mostly up to 57.5 µM
Procedure, shortened: as §2

astro = test: Drug repurposing screens with cells derived from glioblastoma tumor samples (AID 1345199); settings: viability, ATP luminescence, 48 h; series mostly up to 45.9 µM; note: nearly all actives have a fitted effect of over 40% in size
Procedure, shortened: as §3

[2] = qHTS assay to identify inhibitors of the type 1 interferon - major histocompatibility complex class I in skeletal muscle: Counter screen cell viability and HiBit confirmation (AID 1347412); settings: iHSKM muscle cells + IFN-b, HiBiT or CellTiter-Glo, 24 h, at 45.9 µM (top of the series); note: nearly all actives have a fitted effect of over 60% in size
Procedure, shortened: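 Luminescence read-out: Nano-Glo HiBiT lytic signal from C-terminally HiBiT-tagged HLA-B in CRISPR-edited human myoblasts, plus CellTiter Glo ATP as viability counter screen. IFN-beta 4.0 ng/ml; 24 hrs treatment at 37 C, 5% CO2.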

[3] = at 45.9 µM (top of the series), tumour line B
[4] = at 45.9 µM (top of the series), tumour line D
[5] = at 46.1 µM (top of the series), tumour line C
[6] = at 46 µM (top of the series), tumour line A
% is set by controls: 0 for no effect and ±100 for the full control effect.

CC(C)(C#N)c1cc(Cn2cncn2)cc(C(C)(C)C#N)c1
inactive: Potency (MKL-1) | Potency (MKL-2) | Potency (UISO) | Potency (WaGa) | Potency (C33A) | Potency (CAOV3) | Potency (CASKI) | Potency (Es-2) | Potency (Hek293T) | Potency (JEG-3) | Potency (OV90) | Potency (PA-1) | Potency (SKOV3) | Potency (Tov-21-G) | activity, negative = cell killing [1, 3] -13.4% | activity, negative = cell killing [1, 4] -8.79% | activity, negative = cell killing [1, 5] -3.92%

O=C(O)c1cccnc1
inactive: Potency (MKL-1) | Potency (MKL-2) | Potency (UISO) | Potency (WaGa) | Potency (C33A) | Potency (CAOV3) | Potency (CASKI) | Potency (Es-2) | Potency (HeLa) | Potency (Hek293T) | Potency (JEG-3) | Potency (OV90) | Potency (PA-1) | Potency (SKOV3) | Potency (Tov-21-G) | Potency (Tov112D) | activity, negative = cell killing [1, 3] -10% | activity, negative = cell killing [1, 4] -8.9% | activity, negative = cell killing [1, 5] -28.3% | Potency (astro)

CCC(=O)O[C@]1(C(=O)SCF)[C@H](C)C[C@H]2[C@@H]3C[C@H](F)C4=CC(=O)C=C[C@]4(C)[C@@]3(F)[C@@H](O)C[C@@]21C
inactive: Potency (MKL-1) | Potency (MKL-2) | Potency (UISO) | Potency (WaGa) | Potency (C33A) | Potency (CASKI) | Potency (Es-2) | Potency (Hek293T) | Potency (JEG-3) | Potency (OV90) | Potency (PA-1) | Potency (SKOV3) | Potency (Tov-21-G) | Potency (Tov112D) | activity, negative = cell killing ([1]; at 20 µM (top of the series), tumour line C) -9.5% | activity, negative = cell killing ([1]; at 21.2 µM (top of the series), tumour line B) -18.7% | activity, negative = cell killing ([1]; at 21.2 µM (top of the series), tumour line D) 13.1% | activity, negative = cell killing ([1]; at 21.3 µM (top of the series), tumour line A) -14.8% | Potency (astro) | activity change, negative = inhibition ([2]; HiBiT) -26.7% | activity change, negative = inhibition ([2]; Viability) 10%

Cc1ccnc2c1NC(=O)c1cccnc1N2C1CC1
inactive: Potency (MKL-1) | Potency (MKL-2) | Potency (UISO) | Potency (WaGa) | Potency (C33A) | Potency (CAOV3) | Potency (CASKI) | Potency (Es-2) | Potency (HeLa) | Potency (Hek293T) | Potency (JEG-3) | Potency (OV90) | Potency (PA-1) | Potency (Tov-21-G) | Potency (Tov112D) | activity, negative = cell killing [1, 3] -8.19% | activity, negative = cell killing [1, 4] 4.3% | activity, negative = cell killing [1, 6] -21.5% | activity, negative = cell killing [1, 5] -3.33%

NC1(c2ccc(-c3nc4ccn5c(=O)[nH]nc5c4cc3-c3ccccc3)cc2)CCC1
inactive: Potency (C33A) | Potency (CAOV3) | Potency (Es-2) | Potency (HeLa) | Potency (Tov112D)
active: Potency (MKL-1) 20.9 µM | Potency (MKL-2) 13.3 µM | Potency (UISO) 13.2 µM | Potency (WaGa) 16.6 µM and 26.6 µM | Potency (Hek293T) 3.55 µM | Potency (OV90) 2 µM | Potency (PA-1) 22.4 µM | Potency (SKOV3) 11.2 µM

COc1ccc(C(=O)CC(=O)c2ccc(C(C)(C)C)cc2)cc1
inactive and 1.05 µM (active): Potency (MKL-1)
active: Potency (MKL-2) 0.935 µM
inactive and 11.8 µM (active): Potency (UISO)
inactive: Potency (WaGa) | Potency (C33A) | Potency (CAOV3) | Potency (CASKI) | Potency (Es-2) | Potency (Hek293T) | Potency (JEG-3) | Potency (OV90) | Potency (PA-1) | Potency (SKOV3) | Potency (Tov-21-G) | Potency (Tov112D) | activity, negative = cell killing [1, 4] -26.5% | activity, negative = cell killing [1, 5] 3.24%

S=P(N1CC1)(N1CC1)N1CC1
inactive: Potency (MKL-1) | Potency (MKL-2) | Potency (UISO) | Potency (WaGa) | Potency (C33A) | Potency (CAOV3) | Potency (Es-2) | Potency (HeLa) | Potency (Hek293T) | Potency (JEG-3) | Potency (PA-1) | Potency (SKOV3) | Potency (Tov-21-G) | Potency (Tov112D) | activity, negative = cell killing [1, 3] -13.6% | activity, negative = cell killing [1, 4] -2.85% | activity, negative = cell killing [1, 5] -0.68% | activity, negative = cell killing ([1]; at 91.6 µM (top of the series), tumour line B) -15.1% | activity, negative = cell killing ([1]; at 91.6 µM (top of the series), tumour line D) -14.2% | activity, negative = cell killing ([1]; at 99.2 µM (top of the series), tumour line C) -13% | Potency (astro)

CCOC(=O)[C@H](CCc1ccccc1)N[C@H]1CS[C@H](c2cccs2)CN(CC(=O)O)C1=O
inactive and 1.05 µM (active): Potency (MKL-2)
inactive: Potency (UISO) | Potency (C33A) | Potency (CAOV3) | Potency (CASKI) | Potency (Es-2) | Potency (Hek293T) | Potency (JEG-3) | Potency (OV90) | Potency (PA-1) | Potency (SKOV3) | Potency (Tov-21-G) | Potency (Tov112D) | activity, negative = cell killing [1, 3] -5.27% | activity, negative = cell killing [1, 4] -7.87% | activity, negative = cell killing [1, 6] -16.7% | activity, negative = cell killing [1, 5] -21.6% | Potency (astro)
inactive and 469 nM (active): Potency (WaGa)
inactive and 5.26 µM (active): Potency (MKL-1)

Cc1noc(NS(=O)(=O)c2ccc(N)cc2)c1C
inactive: Potency (MKL-1) | Potency (MKL-2) | Potency (UISO) | Potency (WaGa) | Potency (C33A) | Potency (CASKI) | Potency (Es-2) | Potency (Hek293T) | Potency (JEG-3) | Potency (OV90) | Potency (PA-1) | Potency (SKOV3) | Potency (Tov-21-G) | Potency (Tov112D) | activity, negative = cell killing [1, 3] -5.33% and -3.65% | activity, negative = cell killing [1, 4] -24.3% and -9.55% | activity, negative = cell killing [1, 6] -16.5% | activity, negative = cell killing [1, 5] -22.2% and -6.01%

Clc1ccccc1CN1CCc2sccc2C1
inactive: Potency (MKL-1) | Potency (MKL-2) | Potency (UISO) | Potency (WaGa) | Potency (C33A) | Potency (CASKI) | Potency (Es-2) | Potency (Hek293T) | Potency (JEG-3) | Potency (OV90) | Potency (SKOV3) | Potency (Tov-21-G) | Potency (Tov112D) | activity, negative = cell killing [1, 3] -14.5% | activity, negative = cell killing [1, 4] -10.5% | activity, negative = cell killing [1, 5] 4.64% | Potency (astro)

CCC(C)(C)c1ccc(CC(C)CN2C[C@@H](C)O[C@@H](C)C2)cc1 (stereo partly drawn)
inactive: Potency (MKL-1) | Potency (MKL-2) | Potency (UISO) | Potency (WaGa) | Potency (C33A) | Potency (CAOV3) | Potency (CASKI) | Potency (Es-2) | Potency (Hek293T) | Potency (JEG-3) | Potency (OV90) | Potency (PA-1) | Potency (SKOV3) | Potency (Tov-21-G) | Potency (Tov112D)

COc1ncnc(NS(=O)(=O)c2ccc(N)cc2)c1OC
inactive: Potency (MKL-1) | Potency (MKL-2) | Potency (UISO) | Potency (WaGa) | Potency (C33A) | Potency (CAOV3) | Potency (CASKI) | Potency (Es-2) | Potency (HeLa) | Potency (Hek293T) | Potency (JEG-3) | Potency (OV90) | Potency (PA-1) | Potency (SKOV3) | Potency (Tov-21-G) | Potency (Tov112D) | activity, negative = cell killing [1, 3] -5.91% | activity, negative = cell killing [1, 4] -22.1% | activity, negative = cell killing [1, 5] -21.2% | Potency (astro)
